This is part of a sample that, as a whole, favours compounds with a hit. Of some 83,000 tested, about 20% had one in any assay.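 For each line, cells grew in 96-well plates with the test compound present at a single concentration for 48 hours.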 Values without a mark were called inactive. Activity calls are given as the source filed them. How the source made its calls: active means growth percent below 10; inactive means the rest.
Legend:
Test in all cases: NCI-60 one-dose screen, 48 h (100 = growth as untreated, 0 = no growth, -100 = all killed)
Conditions in all cases: 10 µM unless noted
[1] = test system: HCT-15 colon
[2] = test system: HT29 colon
[3] = test system: SNB-75 CNS
[4] = test system: SNB-19 CNS
[5] = test system: U251 CNS
[6] = test system: PC-3 prostate
[7] = test system: SK-MEL-5 melanoma
[8] = test system: UACC-62 melanoma
[9] = test system: LOX IMVI melanoma
[10] = test system: SK-MEL-28 melanoma

COc1cc(OC)c(C(=O)C(CN(C)C)CN(C)C)cc1OC
growth [1]: -52.4% (active) | growth [2]: 2.66% (active) | growth [3]: 91.4% | growth [4]: 102% | growth [5]: 101% | growth [6]: 94.5% | growth [7]: 101% | growth [8]: 19.2% | growth [9]: -68.8% (active) | growth [10]: 21.8%

C#CC#CC#CC#CC#CC#CC#CC#CCC1OC[C@H](COC(=O)O[C@@H](C(=O)O[C@H]2C[C@@]3(O)[C@@H](OC(=O)c4ccccc4)[C@@H]4[C@]5(OC(C)=O)CO[C@@H]5C[C@H](O)[C@@]4(C)C(=O)[C@H](OC(C)=O)C(=C2C)C3(C)C)[C@@H](NC(=O)c2ccccc2)c2ccccc2)O1 (stereo not given in full)
growth [1]: 88% | growth [2]: 7.52% (active) | growth [3]: 7.72% (active) | growth [4]: 27.9% | growth [5]: 26.2% | growth [6]: 23.2% | growth [7]: 31.6% | growth [8]: 28.3% | growth [9]: 29.6% | growth [10]: 53.6%

C=CN(C(=O)N1CCN(c2cc3c(cc2F)c(=O)c(C(=O)O)cn3C2CC2)CC1)c1nc(-c2ccc(OC)cc2)cs1
growth [1]: 13.6% | growth [2]: 15.4% | growth [3]: 23.6% | growth [4]: 19.2% | growth [5]: 13.4% | growth [6]: 16.4% | growth [7]: -7.22% (active) | growth [8]: 16.4% | growth [9]: 1.92% (active) | growth [10]: 45.7%

COC(=O)C(Cc1ccccc1)NC(=O)c1ccc(NC(=O)c2[nH]c(C)c(Cl)c2Cl)c(OC(C)C)c1 (stereo not given)
growth [1]: 40.5% | growth [2]: 58% | growth [3]: 62.6% | growth [4]: 42.8% | growth [5]: 22.3% | growth [6]: 11.4% | growth [7]: 97.7% | growth [8]: 90.6% | growth [9]: 34.1% | growth [10]: 102%

COc1ccc(-c2nc3c(N)c(CO)cnc3s2)cc1
growth [1]: 93.8% | growth [2]: 97.7% | growth [3]: 82.9% | growth [4]: 97.2% | growth [5]: 88.6% | growth [6]: 91.8% | growth [7]: 82.7% | growth [8]: 92.7% | growth [9]: 81.9% | growth [10]: 98.5%

O=C(CCCCCNC(=O)c1cc(=O)c(O)co1)Nc1ccccc1
growth [1]: 91.5% | growth [2]: 106% | growth [3]: 82.7% | growth [4]: 101% | growth [5]: 89.9% | growth [6]: 99.7% | growth [7]: 101% | growth [8]: 97.9% | growth [9]: 92.7% | growth [10]: 104%

O=[N+]([O-])c1cc(NS(=O)(=O)c2ccccc2)ccc1NS(=O)(=O)c1ccccc1
growth [1]: 72.1% | growth [2]: 84.6% | growth [3]: 125% | growth [4]: 108% | growth [5]: 102% | growth [6]: 80.7% | growth [7]: 99.4% | growth [8]: 85.7% | growth [9]: 99% | growth [10]: 111%

CC(=C(c1ccc(OCCN2CCCCC2)cc1)c1ccc(OCCN2CCCCC2)cc1)c1ccc(Cl)cc1
growth [1]: -88.3% (active) | growth [2]: -86.3% (active) | growth [3]: -97.3% (active) | growth [4]: -91.2% (active) | growth [5]: -90.7% (active) | growth [6]: -82.4% (active) | growth [7]: -96.9% (active) | growth [8]: -76.9% (active) | growth [9]: -94.5% (active) | growth [10]: -96.1% (active)

COC(=O)CCC/C=C\C[C@H]1C=CC(=O)/C1=C/C[C@@H](O)C/C=C\CC(F)(F)F
growth [1]: -18.5% (active) | growth [2]: -42.6% (active) | growth [3]: 68.3% | growth [4]: 33.7% | growth [5]: -69.1% (active) | growth [6]: -16.2% (active) | growth [7]: -89.7% (active) | growth [8]: -37.2% (active) | growth [9]: -82.7% (active) | growth [10]: -25.5% (active)

CO[C@H]1CC(=O)n2c3ccccc3c3c4c(c5c6ccccc6n1c5c32)C(=O)NC4=O
growth [1]: 62.4% | growth [2]: 26.3% | growth [3]: 4.5% (active) | growth [4]: 98.4% | growth [5]: 46.8% | growth [6]: 54.6% | growth [7]: 60.7% | growth [8]: 44.9% | growth [9]: 63.8% | growth [10]: 39.9%

CCN1C(=O)N(CC)C2C1NC(=S)N2/N=C/c1ccc(C(F)(F)F)cc1 (stereo not given)
growth [1]: 39.4% | growth [2]: 43.6% | growth [3]: 48.5% | growth [4]: 73.6% | growth [5]: 70.5% | growth [6]: 59.7% | growth [7]: 52% | growth [8]: 47.4% | growth [9]: 73.2% | growth [10]: 76.3%

CCOC(=O)c1nn(CC(O)c2ccccc2)c(NC(=O)Nc2cccc(F)c2)c1C (stereo not given)
growth [1]: 98% | growth [2]: 101% | growth [3]: 108% | growth [4]: 97.3% | growth [5]: 92% | growth [6]: 92.5% | growth [7]: 96.7% | growth [8]: 80.8% | growth [9]: 98.4% | growth [10]: 113%

Nc1ccc(-c2csc(-n3[nH]c(=O)ccc3=O)n2)cc1
growth [1]: 89.1% | growth [2]: 94.5% | growth [3]: 99% | growth [4]: 98.6% | growth [5]: 100% | growth [6]: 96.2% | growth [7]: -99.6% (active) | growth [8]: 101% | growth [9]: 102% | growth [10]: 108%

CCN1C(=O)N(CC)C2C1NN=c1s/c(=C\c3ccc(C(F)(F)F)cc3)c(=O)n12 (stereo not given)
growth [1]: 9.86% (active) | growth [2]: 1.55% (active) | growth [3]: 15% | growth [4]: 24% | growth [5]: 6.65% (active) | growth [6]: 22.6% | growth [7]: 6.27% (active) | growth [8]: 30.9% | growth [9]: 17.4% | growth [10]: 55.8%

COc1ccc(/C=C2\CN(C(=O)C(Cl)Cl)C/C(=C\c3ccc(OC)cc3)C2=O)cc1
growth [1]: -14.4% (active) | growth [2]: 5.9% (active) | growth [3]: 21% | growth [4]: -10.9% (active) | growth [5]: -68.2% (active) | growth [6]: -8.13% (active) | growth [7]: -41% (active) | growth [8]: -66% (active) | growth [9]: -77.8% (active) | growth [10]: -12.5% (active)

Cc1ccc(S(=O)(=O)Oc2ccc3sc4cccc(NCCN(C)C)c4c(=O)c3c2)cc1
growth [1]: -94.2% (active) | growth [2]: -60.6% (active) | growth [3]: -92.9% (active) | growth [4]: -60% (active) | growth [5]: -78.6% (active) | growth [6]: -86.4% (active) | growth [7]: -99% (active) | growth [8]: -98.2% (active) | growth [9]: -96.5% (active) | growth [10]: -92.4% (active)

COc1cc(Cl)c(C)cc1NC(=O)c1cc2ccccc2cc1O
growth [1]: 9.39% (active) | growth [2]: 37.8% | growth [3]: 21.4% | growth [4]: 23.1% | growth [5]: 6.67% (active) | growth [6]: 2.12% (active) | growth [7]: -35.1% (active) | growth [8]: 14.2% | growth [9]: 2.44% (active) | growth [10]: 36.5%

COc1ccc(C(=O)c2cc3c(N)c(C(=O)Nc4ccccc4)sc3nc2C)cc1
growth [1]: 18.7% | growth [2]: 14.9% | growth [3]: 28.2% | growth [4]: 25.2% | growth [5]: 17.8% | growth [6]: 24.3% | growth [7]: 17.2% | growth [8]: 30.5% | growth [9]: 53.6% | growth [10]: 59.8%

CC(C)(C)n1cc(-c2ccnc(NCCCNS(=O)(=O)c3ccc(C(F)(F)F)cc3)c2)c(-c2cccc(F)c2)n1
growth [1]: 37.7% | growth [2]: 16.5% | growth [3]: 66.6% | growth [4]: 86.5% | growth [5]: 67.6% | growth [6]: 71.9% | growth [7]: 78.9% | growth [8]: 89.4% | growth [9]: 73.6% | growth [10]: 96.9%

CCN(CC)c1ccc(CNc2cc(C)nc3ccccc23)cc1
growth [1]: 69.6% | growth [2]: 43.3% | growth [3]: 75.2% | growth [4]: 73.8% | growth [5]: 63.9% | growth [6]: 64% | growth [7]: 9.25% (active) | growth [8]: 68.5% | growth [9]: 65% | growth [10]: 78.4%

CCN1C(=O)N(CC)C2C1N=C(SCc1ccc(Cl)cc1)N2/N=C/C=C/c1ccccc1OC (stereo not given)
growth [1]: 31.4% | growth [2]: 58.3% | growth [3]: 50.1% | growth [4]: 79.3% | growth [5]: 68.8% | growth [6]: 43.7% | growth [7]: 44.2% | growth [8]: 31.2% | growth [9]: 44.5% | growth [10]: 70.9%

O=C(NC1CC(F)C1)c1cc2cccnc2n1-c1ccc(Cl)c(Cl)c1 (stereo not given)
growth [1]: 96.6% | growth [2]: 101% | growth [3]: 89.1% | growth [4]: 95.2% | growth [5]: 93.9% | growth [6]: 89.8% | growth [7]: 98.9% | growth [8]: 83.7% | growth [9]: 89.6% | growth [10]: 117%

C[C@@H]1O[C@@H](O[C@@H]2C[C@H](c3ccc4c(c3O)C(=O)C3=C(C4=O)[C@@]4(O)C(=O)C[C@](C)(O)C[C@@]4(O)C=C3)O[C@H](C)[C@H]2O)CC[C@@H]1O[C@H]1C[C@@H](O)[C@H](O)[C@@H](C)O1
growth [1]: 94.8% | growth [2]: 108% | growth [3]: 90.7% | growth [4]: 100% | growth [5]: 98.7% | growth [6]: 96% | growth [7]: 101% | growth [8]: 97.8% | growth [9]: 94.6% | growth [10]: 116%

O=C(Nc1ncc(Cc2ccccc2)s1)c1ccc2c(c1)OCCCO2
growth [1]: 21.5% | growth [2]: 9.72% (active) | growth [3]: 34.3% | growth [4]: 37.4% | growth [5]: 35.4% | growth [6]: 27.7% | growth [7]: 8.06% (active) | growth [8]: 29% | growth [9]: 29.9% | growth [10]: 36.8%

CCN1CCN(C(=O)[C@]23CC[C@@H](C)[C@H](C)[C@@H]2C2=CC[C@@H]4[C@@]5(C)C/C(=C/c6cccnc6)C(=O)C(C)(C)[C@@H]5CC[C@@]4(C)[C@]2(C)CC3)CC1
growth [1]: 15.2% | growth [2]: 12.1% | growth [3]: 27.6% | growth [4]: 45.9% | growth [5]: 27.9% | growth [6]: 16.7% | growth [7]: -23.4% (active) | growth [8]: 33.8% | growth [9]: 14.9% | growth [10]: 37.4%

CC(C)(C)n1cc(-c2ccnc(NCCNS(=O)(=O)c3ccc(O)cc3)c2)c(-c2cccc(O)c2)n1
growth [1]: 107% | growth [2]: 76.9% | growth [3]: 74.4% | growth [4]: 98.5% | growth [5]: 82.4% | growth [6]: 101% | growth [7]: 79.7% | growth [8]: 101% | growth [9]: 106% | growth [10]: 98.9%
